According to PubChem BioAssay (NCATS):
Records with an inconclusive call do not appear. Calls of active or inactive are those of the source. Unless noted, calls follow the shape of the dose curve; as a rule, active = well fitted curve in the direction sought with a large enough effect; inconclusive = small, poorly fitted or top-dose-only effect, or another doubt; inactive = no such curve, though single readings can be large; an effect the other way counts as inactive or inconclusive.

Tests used:
[1] = target: Lysosomal acid glucosylceramidase (Homo sapiens) (UniProt P04062); experiment: Glucocerebrosidase-p2 (AID 348; in the data active = potency below about 10 µM; also: potency is read from the fitted curve at half-maximal effect); conditions: purified GBA, blue fluorogenic substrate, 40 min
How it was run: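 Normal human glucocerebrosidase (0.2 nM) with blue fluorogenic substrate (80 uM final) in citrate/phosphate pH 5.9 with 10mM sodium taurocholate, 0.01% tween-20; 40 min RT, NaOH/glycine stop; fluorescence Ex 365/Em 440; AC50 from a titration from 0.6 nM upwards.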

[2] = AP1 Signaling Pathway (AID 357; active = well fitted curve in either direction with a large enough effect, not every such curve was filed as active; also: % is scaled to controls: 0 for no effect and ±100 for the full control effect); conditions: ME-180 AP-1-bla reporter, EGF-induced, beta-lactamase ratio, 5 h; at 7.69 µM (top of the series) unless noted
How it was run: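 ME-180 cells with beta-lactamase reporter under AP-1 response element, stimulated with EC50 EGF; compounds tested in titration series, 5 h at 37 °C. CCF4 substrate added 2.5 h at room temperature; 460/530 nm emission ratio gave %activity and AC50.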

[3] = target: Cytochrome P450 1A2 (Homo sapiens) (UniProt P05177); experiment: p450-cyp1a2 (AID 410; calls by dose curve; also: potency is read from the fitted curve at half-maximal effect;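 as to activity change, negative = inhibition: -100% = full effect of reference inhibitor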); conditions: recombinant CYP1A2, luciferin-ME demethylation, luminescence; series mostly up to 11.4 µM
How it was run: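 Luminescent demethylation readout: Luciferin-ME (100uM, equal to Km) turned over by 20nM CYP1A2 for 60 min at room temperature after NADPH regeneration addition, following 10 min compound preincubation. Normalization used 57 uM furafylline as full inhibition.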

[4] = Stat Signaling Pathway (AID 446; active = well fitted curve in either direction with a large enough effect, not every such curve was filed as active;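 also: ME-180 cervical cancer cells given 40 pM IL-6 alongside compound; SIE-controlled beta-lactamase reporter measured as 460/530 nm FRET emission ratio; % is scaled to controls: 0 for no effect and ±100 for the full control effect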); conditions: ME-180 (cervical carcinoma) SIE beta-lactamase reporter, IL-6 stimulated, 5 h; at 7.69 µM (top of the series) unless noted
How it was run: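 Normalization used AC90 stimulation (300 pM IL-6) and AC90 inhibition (125 nM pan-JAK inhibitor at 40 pM IL-6). The underlying signal is SIE-driven beta-lactamase in ME-180 cells after 5 h IL-6 exposure with compound.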

[5] = target: Glucocorticoid receptor (Homo sapiens) (UniProt P04150); experiment: GR-EFC Redistribution (AID 451; calls by dose curve; also: potency is read from the fitted curve at half-maximal effect); conditions: CHO-K1 GR-EFC translocation, beta-gal luminescence, 2 h
How it was run: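 CHO-K1 cells stably expressing nuclear-localized β-gal enzyme acceptor and GR fused C-terminally to the enzyme donor fragment; ligand-driven nuclear translocation restores β-gal by complementation. Compounds titrated up to 46 uM final, 2 h at 37 °C; luminescence read.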

[6] = target: Mitogen-activated protein kinase 10 (Mus musculus) (UniProt Q61831); experiment: JNK3 AlphaScreen Assay (AID 530; active = well fitted curve in either direction with a large enough effect, not every such curve was filed as active;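 also: kinase came from lysate of stimulated human HepG2 cells; signal reports phosphorylation of biotinylated GST-cJun 1-79 at Ser73 with 10 µM ATP; % is scaled to controls: 0 for no effect and ±100 for the full control effect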); conditions: JNK3 lysate, c-Jun phosphorylation; series mostly up to 11.4 µM
How it was run: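 Phosphorylation of biotinylated GST-cJun(1-79) at Ser73 is measured by AlphaScreen proximity luminescence. Enzyme is JNK3 in HepG2 lysates activated with interleukin-1beta and tumor necrosis factor alpha; ATP is 10 uM final.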

[7] = target: 3',5'-cyclic-AMP phosphodiesterase 4B (Homo sapiens) (UniProt Q07343); experiment: qHTS Assay for Inhibitors of PDE-IV (AID 607; active = well fitted activation curve with a large enough effect in the main read-out, with a control signal flat, not every such curve was filed as active; also: % of control where 0% means no effect); conditions: HEK293 ACTOne CNG channel cells, membrane potential fluorescence; series mostly up to 22.9 µM
How it was run: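 HEK293 ACTOne cells with CNG channel (1000/well), endogenous PDE4; membrane potential dye, compounds up to 22.9 uM final. Fluorescence Ex 535/Em 590; RO 20-1724 (100 uM final) as reference.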

[8] = target: Cytochrome P450 3A4 (Homo sapiens) (UniProt P08684); experiment: qHTS Assay for Inhibitors and Substrates of Cytochrome P450 3A4 (AID 884); conditions: recombinant CYP3A4, Luciferin-PPXE luminescence; series mostly up to 57.1 µM; also: potency is read from the fitted curve at half-maximal effect; nearly all actives have a fitted effect of over 50% in size
How it was run: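 Luminescent readout of luciferin produced by CYP3A4 (20 nM) dealkylation of Luciferin-PPXE, 25 uM (its KM). NADPH-driven reaction ran 60 min at RT after 10 min compound preincubation; data scaled to 57 uM ketoconazole as 100% inhibition.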

[9] = target: Cytochrome P450 3A4 (Homo sapiens) (UniProt P08684); experiment: qHTS Assay for Activators of Cytochrome P450 3A4 (AID 885); conditions: recombinant CYP3A4, Luciferin-PPXE luminescence, 60 min; series mostly up to 11.4 µM; also: nearly all actives have a fitted effect of over 65% in size
How it was run: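 Human CYP3A4 dealkylates Luciferin-PPXE to luciferin, which luciferase detection converts to light. Substrate was at its KM (25uM), buffer 200mM KPO4, reaction 60 min at RT.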

[10] = target: Glucocorticoid receptor (Homo sapiens) (UniProt P04150); experiment: GR-GFP Redistribution (AID 450;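 active = compounds whose dose series gives a full or clear partial fitted curve of increased nuclear translocation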; also: potency is read from the fitted curve at half-maximal effect); conditions: U2OS GR-GFP nuclear translocation, laser cytometry, 2 h
[11] = target: Cytochrome P450 2C19 (Homo sapiens) (UniProt P33261); experiment: qHTS Assay for Inhibitors and Substrates of Cytochrome P450 2C19 (AID 899); conditions: recombinant CYP2C19, luciferin-H EGE luminescence; series mostly up to 11.4 µM; also: potency is read from the fitted curve at half-maximal effect; nearly all actives have a fitted effect of over 60% in size
How it was run: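 In 50mM KPO4, the reaction held 5nM enzyme and KM-level (10uM) Luciferin-H EGE; it ran 60 min at 37C after NADPH regeneration and a 10 min compound preincubation. Luminescence values were scaled to 57uM ketoconazole as complete inhibition.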

[12] = target: Cytochrome P450 2C9 (Homo sapiens) (UniProt P11712); experiment: qHTS Assay for Inhibitors and Substrates of Cytochrome P450 2C9 (AID 883); conditions: recombinant CYP2C9, luciferin-H luminescence, 60 min; series mostly up to 11.4 µM; also: potency is read from the fitted curve at half-maximal effect; nearly all actives have a fitted effect of over 60% in size
How it was run: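 CYP2C9 deoxyluciferin hydroxylation, 37C, 60 min with NADPH regeneration; 10nM enzyme, 100uM Luciferin-H (KM). Glo detection reagent stopped reaction; luminescence normalized to sulphaphenazole (57uM) full inhibition.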

[13] = NFAT Signaling Pathway (AID 444; active = well fitted curve in either direction with a large enough effect, not every such curve was filed as active;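 also: carbachol stimulus at about its EC50 of 1 µM final; % is scaled to controls: 0 for no effect and ±100 for the full control effect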); conditions: Jurkat NFAT-bla M1, carbachol, beta-lactamase ratio, 5 h; at 7.69 µM (top of the series) unless noted
How it was run: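 Jurkat cells carrying an NFAT-driven β-lactamase reporter and co-transfected muscarinic M1 receptor were treated with compound plus carbachol (1 uM final, an EC50 level) for 5 h at 37 °C. CCF4 loading followed for 1 h at RT; 460/530 nm ratio gave %activity.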

[14] = target: ATP-dependent 6-phosphofructokinase (Trypanosoma brucei brucei) (UniProt O15648); experiment: qHTS Assay to Find Inhibitors of T. brucei phosphofructokinase: hit validation (AID 492961); conditions: T. brucei PFK, ADP-Glo luminescence; series mostly up to 51.4 µM
How it was run: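 Reaction: 0.1 M triethanolamine pH 8.0, 5 mM MgCl2, F6P 0.5 mM, ATP 0.1 mM, PFK 1.25 nM, 45 min RT. Read-out: ADP-Glo luminescence. Analysis: concentration-response fits, classed by r2 and efficacy.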

[15] = qHTS profiling for inhibitors of Plasmodium falciparum proliferation (AID 504749);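 also: 0% = DMSO vehicle and full inhibition = artemisinin control; nearly all actives have a fitted effect of over 60% in size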; conditions: P. falciparum in erythrocytes, SYBR Green DNA, 72 h, at 28.7 µM (top of the series)
How it was run: (§1)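 Quantitative HTS: compounds pinned into medium, infected erythrocytes added (0.3% parasitemia, 2.5% hematocrit), 72 h culture at 37 C under 5% CO2. Saponin/Triton lysis with SYBR Green I, overnight RT, then fluorescence read.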

AS120 = experiment: as above; conditions: P. falciparum in erythrocytes, SYBR Green DNA, 72 h; series mostly up to 28.7 µM
How it was run: as §1

ATS189 = experiment: as above; conditions: P. falciparum in erythrocytes, SYBR Green DNA, 72 h; series mostly up to 28.7 µM
How it was run: as §1

W2 = experiment: as above; conditions: P. falciparum in erythrocytes, SYBR Green DNA, 72 h; series mostly up to 28.7 µM
How it was run: as §1

[16] = target: Cytochrome P450 2D6 (Homo sapiens) (UniProt P10635); experiment: qHTS Assay for Inhibitors and Substrates of Cytochrome P450 2D6 (AID 891); conditions: recombinant CYP2D6, luciferin-ME EGE luminescence; series mostly up to 11.4 µM; also: potency is read from the fitted curve at half-maximal effect; nearly all actives have a fitted effect of over 60% in size
How it was run: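 Luminescent read-out of luciferin formed by 5 nM human CYP2D6 demethylating 30 uM Luciferin-ME EGE (Km level) over 60 min at room temperature after NADPH regeneration addition. Data normalized to full inhibition by 1.43 uM quinidine.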

Cytochrome P450 2C19 (Homo sapiens), sequence (P33261 whole entry, looked up): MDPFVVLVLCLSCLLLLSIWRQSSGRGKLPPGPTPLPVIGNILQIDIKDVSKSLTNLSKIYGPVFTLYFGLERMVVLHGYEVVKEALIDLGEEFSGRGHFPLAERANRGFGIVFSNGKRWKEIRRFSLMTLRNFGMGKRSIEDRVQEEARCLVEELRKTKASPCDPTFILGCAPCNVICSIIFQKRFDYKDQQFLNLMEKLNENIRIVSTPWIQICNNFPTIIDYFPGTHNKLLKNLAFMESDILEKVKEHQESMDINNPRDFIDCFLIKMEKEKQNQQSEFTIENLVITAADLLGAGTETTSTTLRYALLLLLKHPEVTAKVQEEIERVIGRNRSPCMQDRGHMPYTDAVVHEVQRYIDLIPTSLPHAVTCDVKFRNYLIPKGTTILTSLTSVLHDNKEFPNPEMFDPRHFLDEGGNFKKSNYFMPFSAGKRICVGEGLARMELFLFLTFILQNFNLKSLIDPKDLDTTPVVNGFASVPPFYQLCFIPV
3',5'-cyclic-AMP phosphodiesterase 4B (Homo sapiens), sequence (Q07343 whole entry, looked up): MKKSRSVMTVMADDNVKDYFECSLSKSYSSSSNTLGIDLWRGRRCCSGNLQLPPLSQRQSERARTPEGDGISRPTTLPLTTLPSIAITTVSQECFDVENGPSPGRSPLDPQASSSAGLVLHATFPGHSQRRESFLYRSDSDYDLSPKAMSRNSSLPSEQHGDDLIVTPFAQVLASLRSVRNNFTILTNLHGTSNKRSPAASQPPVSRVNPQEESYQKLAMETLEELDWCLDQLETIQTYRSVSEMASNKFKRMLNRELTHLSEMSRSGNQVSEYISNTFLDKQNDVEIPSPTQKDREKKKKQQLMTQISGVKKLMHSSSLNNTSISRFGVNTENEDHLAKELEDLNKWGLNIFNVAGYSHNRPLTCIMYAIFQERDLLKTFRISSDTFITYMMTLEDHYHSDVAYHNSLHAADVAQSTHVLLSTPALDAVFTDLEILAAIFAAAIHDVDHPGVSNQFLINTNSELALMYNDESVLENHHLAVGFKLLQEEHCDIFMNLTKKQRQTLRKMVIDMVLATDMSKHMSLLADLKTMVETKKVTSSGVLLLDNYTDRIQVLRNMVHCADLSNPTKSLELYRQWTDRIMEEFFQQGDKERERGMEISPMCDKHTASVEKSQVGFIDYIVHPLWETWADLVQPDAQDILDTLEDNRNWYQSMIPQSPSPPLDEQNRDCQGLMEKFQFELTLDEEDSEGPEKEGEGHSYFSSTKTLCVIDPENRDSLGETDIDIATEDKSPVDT
Glucocorticoid receptor (Homo sapiens), sequence (P04150 whole entry, looked up, the tested form may be a part): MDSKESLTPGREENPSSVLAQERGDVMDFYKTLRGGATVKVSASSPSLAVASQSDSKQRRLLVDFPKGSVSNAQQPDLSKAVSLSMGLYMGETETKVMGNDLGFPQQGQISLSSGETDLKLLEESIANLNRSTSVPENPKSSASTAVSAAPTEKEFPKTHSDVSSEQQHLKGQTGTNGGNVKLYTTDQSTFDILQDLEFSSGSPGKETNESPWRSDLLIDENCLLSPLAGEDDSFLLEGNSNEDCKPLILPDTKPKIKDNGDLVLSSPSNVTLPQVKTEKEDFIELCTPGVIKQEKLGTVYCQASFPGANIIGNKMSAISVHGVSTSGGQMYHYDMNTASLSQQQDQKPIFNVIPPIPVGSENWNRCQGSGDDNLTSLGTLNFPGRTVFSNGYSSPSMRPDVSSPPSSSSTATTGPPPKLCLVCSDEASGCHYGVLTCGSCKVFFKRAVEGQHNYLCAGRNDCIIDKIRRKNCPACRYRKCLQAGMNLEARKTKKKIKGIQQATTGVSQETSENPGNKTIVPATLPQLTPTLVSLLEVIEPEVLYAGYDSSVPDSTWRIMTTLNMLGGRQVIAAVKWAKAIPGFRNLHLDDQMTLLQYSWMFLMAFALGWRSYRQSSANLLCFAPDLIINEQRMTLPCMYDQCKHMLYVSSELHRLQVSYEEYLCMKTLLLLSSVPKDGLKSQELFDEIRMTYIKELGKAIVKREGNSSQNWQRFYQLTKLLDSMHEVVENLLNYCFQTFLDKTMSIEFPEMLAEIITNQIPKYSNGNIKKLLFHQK
Cytochrome P450 3A4 (Homo sapiens), sequence (P08684 whole entry, looked up): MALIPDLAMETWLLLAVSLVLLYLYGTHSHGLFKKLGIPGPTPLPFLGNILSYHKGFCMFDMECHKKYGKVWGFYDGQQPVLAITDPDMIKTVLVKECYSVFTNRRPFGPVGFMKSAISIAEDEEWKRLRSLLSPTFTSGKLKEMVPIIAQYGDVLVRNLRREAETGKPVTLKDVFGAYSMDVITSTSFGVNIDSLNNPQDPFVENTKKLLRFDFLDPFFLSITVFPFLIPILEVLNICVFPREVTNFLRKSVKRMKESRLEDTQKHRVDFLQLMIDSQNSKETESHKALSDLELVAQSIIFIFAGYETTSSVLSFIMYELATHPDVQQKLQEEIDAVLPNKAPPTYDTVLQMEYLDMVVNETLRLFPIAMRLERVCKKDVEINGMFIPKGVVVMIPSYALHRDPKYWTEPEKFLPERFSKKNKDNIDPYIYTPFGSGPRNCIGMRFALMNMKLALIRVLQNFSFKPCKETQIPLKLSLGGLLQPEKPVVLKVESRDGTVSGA
Cytochrome P450 1A2 (Homo sapiens), sequence (P05177 whole entry, looked up): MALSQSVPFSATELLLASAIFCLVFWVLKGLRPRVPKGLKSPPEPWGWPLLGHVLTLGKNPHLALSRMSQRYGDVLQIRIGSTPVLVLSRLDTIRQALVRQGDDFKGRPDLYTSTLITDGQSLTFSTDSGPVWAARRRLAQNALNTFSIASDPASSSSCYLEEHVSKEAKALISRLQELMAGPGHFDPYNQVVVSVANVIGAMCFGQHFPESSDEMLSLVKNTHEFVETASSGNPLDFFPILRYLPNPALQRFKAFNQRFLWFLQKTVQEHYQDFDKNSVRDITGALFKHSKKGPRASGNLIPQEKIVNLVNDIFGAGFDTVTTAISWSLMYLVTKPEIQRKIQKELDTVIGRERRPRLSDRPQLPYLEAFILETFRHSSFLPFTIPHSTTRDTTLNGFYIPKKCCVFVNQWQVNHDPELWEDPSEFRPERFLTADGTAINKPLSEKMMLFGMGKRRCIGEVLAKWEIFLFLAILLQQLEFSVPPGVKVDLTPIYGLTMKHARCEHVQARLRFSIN
Lysosomal acid glucosylceramidase (Homo sapiens), sequence (P04062 whole entry, looked up): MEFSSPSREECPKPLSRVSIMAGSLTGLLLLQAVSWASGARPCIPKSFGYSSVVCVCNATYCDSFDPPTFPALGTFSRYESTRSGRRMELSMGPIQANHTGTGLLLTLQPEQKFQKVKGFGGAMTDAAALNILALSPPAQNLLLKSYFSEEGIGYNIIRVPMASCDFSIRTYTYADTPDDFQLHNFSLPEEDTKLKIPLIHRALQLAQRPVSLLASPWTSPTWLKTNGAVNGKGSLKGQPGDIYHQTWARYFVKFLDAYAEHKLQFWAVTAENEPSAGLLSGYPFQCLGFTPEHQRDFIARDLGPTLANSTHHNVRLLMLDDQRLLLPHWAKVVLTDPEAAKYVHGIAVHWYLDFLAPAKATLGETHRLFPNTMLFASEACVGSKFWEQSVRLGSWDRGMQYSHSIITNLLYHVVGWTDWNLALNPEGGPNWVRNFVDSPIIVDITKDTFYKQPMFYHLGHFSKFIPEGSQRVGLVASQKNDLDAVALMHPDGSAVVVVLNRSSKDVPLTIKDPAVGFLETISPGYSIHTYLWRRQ
Cytochrome P450 2C9 (Homo sapiens), sequence (P11712 whole entry, looked up): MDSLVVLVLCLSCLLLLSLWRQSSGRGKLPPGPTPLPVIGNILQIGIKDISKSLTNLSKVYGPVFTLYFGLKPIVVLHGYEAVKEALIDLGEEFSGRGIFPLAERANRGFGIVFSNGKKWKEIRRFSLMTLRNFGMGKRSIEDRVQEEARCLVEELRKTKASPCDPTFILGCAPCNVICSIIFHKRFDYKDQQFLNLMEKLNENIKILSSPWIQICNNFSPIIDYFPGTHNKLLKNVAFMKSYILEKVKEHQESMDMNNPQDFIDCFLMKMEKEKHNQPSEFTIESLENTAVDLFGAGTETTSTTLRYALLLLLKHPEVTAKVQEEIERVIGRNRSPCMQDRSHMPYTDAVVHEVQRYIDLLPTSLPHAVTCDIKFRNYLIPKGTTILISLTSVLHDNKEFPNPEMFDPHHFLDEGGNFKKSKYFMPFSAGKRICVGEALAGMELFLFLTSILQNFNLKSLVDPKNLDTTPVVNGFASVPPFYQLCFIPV
Cytochrome P450 2D6 (Homo sapiens), sequence (P10635 whole entry, looked up): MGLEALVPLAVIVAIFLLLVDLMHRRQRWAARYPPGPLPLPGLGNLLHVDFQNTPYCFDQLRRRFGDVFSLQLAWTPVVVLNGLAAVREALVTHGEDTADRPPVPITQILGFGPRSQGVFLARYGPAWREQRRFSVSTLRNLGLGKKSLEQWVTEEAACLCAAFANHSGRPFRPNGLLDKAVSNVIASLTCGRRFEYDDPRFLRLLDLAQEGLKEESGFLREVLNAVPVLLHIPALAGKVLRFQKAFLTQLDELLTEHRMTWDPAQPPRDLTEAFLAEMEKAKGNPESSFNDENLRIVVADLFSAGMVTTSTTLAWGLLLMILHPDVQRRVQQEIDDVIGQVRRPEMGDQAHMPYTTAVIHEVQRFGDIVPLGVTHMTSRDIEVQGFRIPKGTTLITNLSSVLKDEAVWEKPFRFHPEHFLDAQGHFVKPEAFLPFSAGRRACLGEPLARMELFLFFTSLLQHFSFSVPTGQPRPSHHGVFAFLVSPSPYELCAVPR

O=C(c1cc(C(F)(F)F)cc(C(F)(F)F)c1)N1CCC[C@@]2(CCN(Cc3ccccc3)C2)C1
inactive: Potency [1] > 11.4 µM | activity change, negative = inhibition [2] 2.92% | activity, negative = inhibition [4] 7.65% | Potency [5] > 46 µM | Potency [6] | Potency [7] | Potency [9]
active: Potency [3] 25.1 µM | Potency [8] 5.01 µM

O=C=Nc1ccc(Cc2ccc(N=C=O)cc2)cc1 (tested in a mixture with another compound)
active: Potency [3] 5.01 µM
inactive: Potency [1] > 11.4 µM | activity change, negative = inhibition [2] -8.4% | activity, negative = inhibition [4] -1.09% | Potency [6] | Potency [7]

CC(C)Cn1cnc2c(SCc3ccc(Cl)cc3Cl)nc(N)nc21
inactive: Potency [1] > 11.4 µM | activity change, negative = inhibition [2] -27.8% | Potency [10] > 46 µM | Potency [5] > 9.22 µM | Potency [6] | Potency [7] | Potency [9]
active: Potency [3] 1.26 µM | Potency [8] 3.98 µM | Potency [11] 2 µM

Oc1ccc(Cl)cc1Cc1cc(Cl)cc(Cc2cc(Cl)ccc2O)c1O
active: Potency [12] 2.51 µM | Potency [11] 1.26 µM
inactive: Potency [1] > 11.4 µM | activity change, negative = inhibition [2] -14% | activity change, negative = inhibition [3] -23.8% [at 2.29 µM] | Potency [10] > 46 µM | Potency [5] > 9.22 µM | Potency [6] | Potency [7]

Cc1cc(Cl)nc2ccc(Cc3ccc4nc(Cl)cc(C)c4c3)cc12
active: Potency [8] 3.16 µM | Potency [11] 0.501 µM
inactive: Potency [1] > 11.4 µM | activity change, negative = inhibition [2] -7.81% | activity change, negative = inhibition [3] -13.2% [at 2.29 µM] | activity, negative = inhibition [4] -4.37% | Potency [5] > 9.22 µM | Potency [6] | Potency [7] | Potency [9]

O=C(O)[C@@H](O)[C@@H](O)[C@H](O)C(=O)CO
inactive: Potency [1] > 11.4 µM | activity change, negative = inhibition [2] -1.75% | activity change, negative = inhibition [13] -10.1% | activity, negative = inhibition [4] 9.54% | Potency [10] > 46 µM | Potency [5] > 9.22 µM | Potency [6] | Potency [7] | outcome [14] | activity, negative = inhibition ([15]; parasite line A) 6.93% | activity, negative = inhibition ([15]; parasite line B) 7.4% | Potency (AS120) | Potency (ATS189) | Potency (W2)

COc1ccccc1-c1ccc2ncnc(NCc3cccnc3)c2c1
inactive: Potency [1] > 11.4 µM | activity change, negative = inhibition [2] -18.5% | activity, negative = inhibition [4] -19.8% | Potency [5] > 46 µM | Potency [6] | Potency [7] | Potency [9]
active: Potency [3] 0.794 µM | Potency [8] 0.631 µM | Potency [16] 7.94 µM | Potency [11] 0.0079 µM
